Records with an inconclusive call do not appear. The source made the active and inactive calls. Unless noted, calls follow the shape of the dose curve; as a rule, active = well fitted curve in the direction sought with a large enough effect in the repeat runs; inconclusive = weak or mixed curves; inactive = no such curve, though single readings can be large; an effect the other way counts as inactive or inconclusive.
Legend:
[1] = molecular target: Peroxisome proliferator-activated receptor delta (Homo sapiens) (UniProt Q03181); experiment: qHTS assay to identify small molecule agonists of the peroxisome proliferator-activated receptor delta (PPARd) signaling pathway (AID 743212; calls by dose curve)
Sequence of Peroxisome proliferator-activated receptor delta (Homo sapiens) (Q03181 whole entry, looked up): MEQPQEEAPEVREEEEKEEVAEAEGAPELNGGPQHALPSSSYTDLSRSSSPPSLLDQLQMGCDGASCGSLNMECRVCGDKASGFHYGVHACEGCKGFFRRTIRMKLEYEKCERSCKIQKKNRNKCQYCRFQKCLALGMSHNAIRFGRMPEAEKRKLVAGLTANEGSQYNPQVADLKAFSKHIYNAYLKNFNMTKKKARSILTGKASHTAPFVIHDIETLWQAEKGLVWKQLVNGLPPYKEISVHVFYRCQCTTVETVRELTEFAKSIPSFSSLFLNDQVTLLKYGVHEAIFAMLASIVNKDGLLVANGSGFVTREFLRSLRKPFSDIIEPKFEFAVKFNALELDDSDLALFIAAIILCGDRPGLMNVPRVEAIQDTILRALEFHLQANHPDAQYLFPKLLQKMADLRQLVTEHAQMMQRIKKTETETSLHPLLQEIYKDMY
Method in brief: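 HEK293H PPARd-bla cells; 5 h preincubation 37 C/5% CO2; compound (DMSO) 37 C; LiveBLAzer B/G FRET substrate 2 h RT; fluorescence intensity.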

[2] = qHTS assay to identify small molecule antagonists of the peroxisome proliferator-activated receptor delta (PPARd) signaling pathway - cell viability counter screen (AID 743213); also: nearly all actives have a fitted effect of over 50% in size
Method in brief: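 In this counter screen, HEK293H cells carrying a UAS-beta-lactamase reporter are co-treated with test compounds and 300 nM L165041 (final) for 17 h at 37 C; cell viability is quantified by CellTiter-Glo luminescence.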

[3] = molecular target: Peroxisome proliferator-activated receptor delta (Homo sapiens) (UniProt Q03181); experiment: qHTS assay to identify small molecule antagonists of the peroxisome proliferator-activated receptor delta (PPARd) signaling pathway (AID 743215; active = well fitted inhibition curve with a large enough effect in the signal ratio in the repeat runs, not every such curve was filed as active; the % refers to the signal ratio;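 also: cells stimulated with agonist L165041 at 300 nM final during compound exposure; series mostly up to about 62 µM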)
Method in brief: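 Antagonist-mode beta-lactamase reporter screen: HEK293H cells with UAS-bla under PPARd control, stimulated by 300 nM L165041 (final) alongside test compound for 17 h at 37 C, then FRET fluorescence after 2 h substrate incubation.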

[4] = qHTS assay to identify small molecule agonists of the farnesoid-X-receptor (FXR) signaling pathway - cell viability counter screen (AID 743218); also: nearly all actives have a fitted effect of over 45% in size
Method in brief: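 In GeneBLAzer FXR-UAS-bla HEK 293T cells, compounds act for 16 h at 37 C. Cell viability is then scored in the reporter wells by CellTiter-Glo, 30 min at RT, luminescence.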

[5] = qHTS assay to identify small molecule antagonists of the farnesoid-X-receptor (FXR) signaling pathway - cell viability counter screen (AID 743221; active = well fitted cell-killing curve with a large enough effect in the repeat runs, not every such curve was filed as active; also: nearly all actives have a fitted effect of over 50% in size)
Method in brief: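 GeneBLAzer FXR-UAS-bla HEK 293T cells, compound plus chenodeoxycholic acid (50 uM final), 16 h at 37 C. CellTiter-Glo added to the same wells after the beta-lactamase read; luminescence read after 30 min at room temperature as viability.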

[6] = molecular target: Vitamin D3 receptor (Homo sapiens) (UniProt P11473); experiment: qHTS assay to identify small molecule agonists of the vitamin D receptor (VDR) signaling pathway (AID 743222; calls by dose curve)
Sequence of Vitamin D3 receptor (Homo sapiens) (P11473 whole entry, looked up): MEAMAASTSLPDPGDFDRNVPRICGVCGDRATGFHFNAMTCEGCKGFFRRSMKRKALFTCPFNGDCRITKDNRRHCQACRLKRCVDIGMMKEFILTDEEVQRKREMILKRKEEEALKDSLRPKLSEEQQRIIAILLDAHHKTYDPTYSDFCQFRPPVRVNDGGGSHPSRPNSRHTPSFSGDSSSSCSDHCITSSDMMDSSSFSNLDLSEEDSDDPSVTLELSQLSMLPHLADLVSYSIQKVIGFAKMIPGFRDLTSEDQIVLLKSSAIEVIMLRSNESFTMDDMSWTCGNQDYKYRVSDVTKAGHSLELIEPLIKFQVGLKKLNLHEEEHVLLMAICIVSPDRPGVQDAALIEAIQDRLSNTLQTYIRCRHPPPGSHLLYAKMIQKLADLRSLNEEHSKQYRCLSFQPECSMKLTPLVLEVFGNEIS
Method in brief: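 Agonist activity measured in VDR-bla reporter cells. Exposure 16 h, 37C, 5% CO2; detection by B/G FRET substrate, 2 h RT.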

[7] = molecular target: Vitamin D3 receptor (Homo sapiens) (UniProt P11473); experiment: qHTS assay to identify small molecule antagonists of the vitamin D receptor (VDR) signaling pathway (AID 743223; active = well fitted inhibition curve with a large enough effect in the signal ratio in the repeat runs, not every such curve was filed as active; the % refers to the signal ratio)
Method in brief: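 VDR-bla cells were treated with compound plus 3 nM final 1alpha,25-dihydroxyvitamin D3 for 16 h at 37C. Beta-lactamase reporter read by B/G FRET substrate fluorescence after 2 h at room temperature. qHTS format.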

[8] = qHTS assay to identify small molecule agonists of the vitamin D receptor (VDR) signaling pathway - cell viability counter screen (AID 743224); also: series mostly up to about 63 µM; nearly all actives have a fitted effect of over 50% in size
Method in brief: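 VDR-bla cell line, quantitative HTS format; 16 h compound incubation (37C, 5% CO2); ATP-based CellTiter-Glo luminescence measured in the reporter assay wells.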

[9] = molecular target: Bile acid receptor (Homo sapiens) (UniProt Q96RI1); experiment: qHTS assay to identify small molecule antagonists of the farnesoid-X-receptor (FXR) signaling pathway (AID 743217; active = well fitted inhibition curve with a large enough effect in the signal ratio in the repeat runs, not every such curve was filed as active; the % refers to the signal ratio)
Sequence of Bile acid receptor (Homo sapiens) (Q96RI1 whole entry, looked up): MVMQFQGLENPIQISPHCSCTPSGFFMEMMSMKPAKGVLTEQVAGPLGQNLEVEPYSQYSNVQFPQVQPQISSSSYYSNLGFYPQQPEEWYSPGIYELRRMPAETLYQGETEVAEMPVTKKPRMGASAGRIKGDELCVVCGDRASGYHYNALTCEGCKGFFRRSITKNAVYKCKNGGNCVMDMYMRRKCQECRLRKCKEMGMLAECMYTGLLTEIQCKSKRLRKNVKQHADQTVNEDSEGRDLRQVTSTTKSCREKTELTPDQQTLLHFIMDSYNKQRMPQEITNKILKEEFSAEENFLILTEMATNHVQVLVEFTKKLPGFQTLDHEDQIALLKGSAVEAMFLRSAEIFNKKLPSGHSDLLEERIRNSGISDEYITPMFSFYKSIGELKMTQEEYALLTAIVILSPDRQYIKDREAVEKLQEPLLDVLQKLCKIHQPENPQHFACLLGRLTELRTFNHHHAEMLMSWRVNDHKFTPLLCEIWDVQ
Method in brief: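 Beta-lactamase reporter under UAS control in HEK 293T cells; compound exposure 16 h at 37 °C in the presence of chenodeoxycholic acid (50 uM final); signal from B/G FRET substrate after 2 h at room temperature.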

[10] = molecular target: Bile acid receptor (Homo sapiens) (UniProt Q96RI1); experiment: qHTS assay to identify small molecule agonists of the farnesoid-X-receptor (FXR) signaling pathway (AID 743220; active = well fitted activation curve with a large enough effect in the signal ratio in the repeat runs, not every such curve was filed as active; the % refers to the signal ratio)
Method in brief: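 Beta-lactamase reporter under UAS control in GeneBLAzer FXR HEK 293T cells (5000/well) measured with LiveBLAzer FRET substrate after 2 h at room temperature. Compound exposure lasted 16 h at 37C.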

Measured: outcome

C[C@@H](CN1CC(=O)NC(=O)C1)N1CC(=O)NC(=O)C1
inactive: [1] | [2] | [3] | [4] | [5] | [6] | [7] | [8]

CN(C)CCC[C@@]1(c2ccc(F)cc2)OCc2cc(C#N)ccc21
inactive: [1] | [2] | [3] | [4] | [5] | [6] | [8]

CC(=O)OC/C=C(/C)CCC=C(C)C
inactive: [1] | [2] | [3] | [4] | [5] | [8]

CCOC(=O)CC(C(C)=O)C(C)=O
inactive: [1] | [2] | [3] | [4] | [5] | [6] | [7] | [8]

CCO/C=C1\N=C(c2ccccc2)OC1=O
inactive: [1] | [2] | [3] | [4] | [5] | [8]

Clc1ccc2c(c1)Nc1ccccc1S2
inactive: [1] | [2] | [3] | [5] | [7] | [8]

CC1=C(O)C(=O)CO1
inactive: [1] | [2] | [3] | [5] | [7] | [8]

O=S(=O)(O)CC(O)CCl (configuration not stated)
inactive: [1] | [2] | [9] | [4] | [10] | [5] | [6] | [7] | [8]

CCC(C)c1nccnc1OC (configuration not stated)
inactive: [1] | [3] | [9] | [4] | [10] | [5] | [6] | [7] | [8]

CCO[Si](CC(C)C)(OCC)OCC
inactive: [1] | [3] | [9] | [10] | [5] | [6] | [7]

C=COCCCCO
inactive: [1] | [2] | [3] | [5] | [8]

Source: PubChem BioAssay (Tox21)
